Screening results deposited in PubChem BioAssay by Broad Institute.
IDE exosite FP = exo-site inhibitors of human IDE, primary screen, biochemical, fluorescence anisotropy, probe displacement; Insulin-degrading enzyme (Homo sapiens), P14735; z-score at 20 µM; purified IDE, FL-6b probe fluorescence polarization; stronger effect = lower value; actives 6.3% (n = 17,000); AID 1259349, 2017;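 active means z-score of -3 or lower, meaning strong loss of probe binding signal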;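 further: His-tagged human IDE residues 42-1019 made in E. coli with 30 nM FL-6b probe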
The depositor's hits bear a star; ! = a repeat was not active. The full list was thinned out, with hits kept by preference.

SMILES	IDE exosite FP
COc1cccc(-c2ccc([C@H]3[C@@H](CO)N4CCCCN(S(=O)(=O)c5cn(C)cn5)C[C@@H]34)cc2)c1	0.93
CC(C)NC(=O)N1CCCCN2[C@@H](CO)[C@@H](c3ccc(C#C[C@H](C)O)cc3)[C@@H]2C1	0.3
O=C(c1ccncc1)N1CCCCN2[C@@H](CO)[C@H](c3ccc(C#Cc4ccccn4)cc3)[C@@H]2C1	-1.1
COc1ccc(S(=O)(=O)Nc2ccc3c(c2)C(=O)N([C@H](C)CO)C[C@@H](C)[C@@H](CN(C)Cc2ccc(C(F)(F)F)cc2)OCCCC[C@H](C)O3)cc1	1.4
COCC(=O)Nc1ccc2c(c1)C(=O)N(C)C[C@@H](OC)[C@H](C)CN(C(=O)c1ccncc1)[C@H](C)CO2	-0.7
O=S(=O)(c1ccccc1)N1CCCCN2[C@@H](CO)[C@H](c3ccc(C#Cc4ccccc4)cc3)[C@@H]2C1	3.8
O=C(N[C@H]1C=C[C@H](CC(=O)N2CCC(Cc3ccccc3)CC2)O[C@H]1CO)c1cnccn1	0.87
O=C(Nc1cccc(F)c1)N1CC(=O)N2[C@H](C1)[C@@H](c1ccc(-c3ccccc3F)cc1)[C@@H]2CO	-1.4
COc1ccc2c3c([nH]c2c1)[C@H](CO)N(Cc1ccccc1)CC31CCN(C(=O)NC(C)C)CC1	-1.8
CCCC(=O)N1CCC2(CC1)CN(C(=O)C1CCC1)[C@@H](CO)c1[nH]c3cc(OC)ccc3c12	-1.4
O=C(Cc1cccnc1)N1CC(=O)N2[C@H](C1)[C@H](c1ccc(/C=C/c3ccccc3)cc1)[C@@H]2CO	-5*
O=C(CC1CC1)N1CC(=O)N2[C@H](CO)[C@@H](c3ccc(-c4cccnc4)cc3)[C@H]2C1	1.4
CCC(=O)N1CCCCN2[C@@H](CO)[C@@H](c3ccc(C#Cc4ccccc4F)cc3)[C@@H]2C1	-8.2*
CCCC(=O)Nc1ccc2c(c1)OC[C@H](C)N(CC1CCOCC1)C[C@H](C)[C@@H](OC)CN(C)C2=O	-0.77
O=C(C1CCC1)N1CC(=O)N2[C@H](CO)[C@H](c3ccc(-c4ccccc4F)cc3)[C@H]2C1	-11*
COc1ccc(-c2ccc(C3[C@@H]4CN(C(=O)c5ccc(F)cc5)C[C@H]3N4)cc2)cc1 (stereo not given in full)	1.2
CCCNC(=O)N1CC(=O)N2[C@H](CO)[C@H](c3ccc(C#Cc4ccccc4)cc3)[C@H]2C1	-1.1
C[C@@H]1CCCCO[C@H](CN(C)C(=O)CCC(F)(F)F)[C@H](C)CN([C@H](C)CO)C(=O)c2cc(NC(=O)C3CCCCC3)ccc2O1	-1.1
O=C(Nc1ccccc1F)N1CCCCN2[C@H](CO)[C@H](c3ccc(/C=C/c4ccccc4)cc3)[C@@H]2C1	-3.9*
COc1ccc(-c2ccc([C@H]3[C@@H](CO)N4C(=O)CN(C(=O)c5cccnc5)C[C@H]34)cc2)cc1	-4.9*
C[C@@H](NC(=O)C[C@@H]1CC[C@H]2[C@@H](COC[C@@H](O)CN2C(=O)Nc2cccc(Cl)c2)O1)c1ccccc1	-0.8
O=C(C1CCOCC1)N1C[C@@H]2N[C@H](C1)C2c1ccc(-c2cccc(F)c2)cc1 (stereo not given in full)	4.2
COc1ccccc1C#Cc1ccc([C@@H]2[C@@H](CO)N3CCCCN(C(=O)C4CCC4)C[C@@H]23)cc1	-9*
Cc1ccccc1S(=O)(=O)N1CC(=O)N2[C@H](CO)[C@H](c3ccc(C#CC4CC4)cc3)[C@H]2C1	1.9
CCCNC(=O)C[C@H]1CC[C@@H]2[C@@H](COc3ccc(NC(=O)CC)cc3C(=O)N2C)O1	-0.058
SMILES	IDE exosite FP
C/C=C/c1ccc([C@H]2[C@@H](CO)N3CCCCN(C)C[C@H]23)cc1	0.65
O=C(c1cccnc1)N1CCCCN2[C@H](CO)[C@@H](c3ccc(C#Cc4ccccn4)cc3)[C@@H]2C1	-2.6
CCC(=O)N1[C@@H]2c3ccc(-c4ccc(F)cc4)c(=O)n3C[C@@H]2[C@@H](CO)[C@@H]1C(=O)N(C)C	0.11
OC[C@H]1Nc2ccc(C#Cc3ccc(F)cc3)cc2[C@H]2[C@@H]1CCN2Cc1ccc2c(c1)OCO2	2
O=C(Nc1cccc(F)c1)N1CC(=O)N2[C@H](CO)[C@@H](c3ccc(-c4cccc(F)c4)cc3)[C@H]2C1	2.1
Cc1ccccc1-c1ccc([C@@H]2[C@H](CO)N3CCCCN(C(=O)c4cccnc4)C[C@@H]23)cc1	-8.4*
CCCC#Cc1ccc([C@H]2[C@H]3CN(Cc4ccncc4)CCCCN3[C@H]2CO)cc1	-1.2
O=C(c1ccc(F)cc1)N1CCCCN2[C@H](CO)[C@H](c3ccc(/C=C/c4ccccc4)cc3)[C@H]2C1	-1.6
O=C(C[C@@H]1CC[C@H]2[C@@H](COC[C@H](O)CN2C(=O)Nc2cc(Cl)cc(Cl)c2)O1)N1CCOCC1	0.27
O=C(C1CCOCC1)N1CC(=O)N2[C@@H](CO)[C@H](c3ccc(-c4ccccc4F)cc3)[C@@H]2C1	-1.1
COc1ccccc1-c1ccc(C2[C@@H]3CN(S(=O)(=O)c4ccc(F)cc4)C[C@H]2N3)cc1 (stereo not given in full)	-3.1*!
COc1cccc(C#Cc2ccc([C@H]3[C@H](CO)N4C(=O)CN(C(=O)Cc5ccccc5)C[C@@H]34)cc2)c1	-0.11
CCCNC(=O)N1CC(=O)N2[C@H](CO)[C@@H](c3ccc(C#Cc4cccc(OC)c4)cc3)[C@@H]2C1	-3
COCC(=O)N1CC(=O)N2[C@H](C1)[C@H](c1ccc(C#Cc3cccnc3)cc1)[C@@H]2CO	1.4
O=C(CC1CC1)N1CC(=O)N2[C@H](CO)[C@@H](c3ccc(C#Cc4ccc(F)cc4)cc3)[C@@H]2C1	3.3
CCN(C[C@H]1N[C@H](CO)[C@@H]1c1ccc(-c2cccc(F)c2)cc1)C(=O)COC	-0.19
Cc1cccc(-c2ccc([C@@H]3[C@H]4CN(C(=O)c5cccnc5)CCCCN4[C@H]3CO)cc2)c1	-15*
O=C(C[C@@H]1C[C@@H]2c3cc(NC(=O)Nc4ccccc4F)ccc3O[C@@H]2[C@H](CO)O1)NCc1ccccn1	-0.75
N#C[C@H]1[C@H](c2ccc(-c3ccccc3F)cc2)[C@@H](CO)N1C(=O)C1CCC1	2.2
CCS(=O)(=O)N1CCCCN2[C@H](CO)[C@H](c3ccc(C#Cc4ccccn4)cc3)[C@@H]2C1	-0.051
CCN(C[C@H]1[C@@H](c2ccccc2)[C@@H](CO)N1CC1CC1)C(=O)c1ccccc1F	-0.61
O=C1CN(Cc2ccc(F)cc2)C[C@@H]2[C@@H](c3ccc(-c4cccnc4)cc3)[C@@H](CO)N12	-0.31
CCCC#Cc1ccc([C@H]2[C@@H](CO)N3C(=O)CN(C(=O)Nc4ccc(F)cc4)C[C@@H]23)cc1	5.5
CC(C)(O)C#Cc1ccc([C@@H]2[C@@H](CO)N3CCCCN(C(=O)c4cccnc4)C[C@H]23)cc1	3.5
CCc1nc(N2[C@H](CO)[C@H](c3ccccc3-c3ccc(F)cc3)[C@@H]2C#N)sc1C	-1.7
SMILES	IDE exosite FP
Cn1cnc(S(=O)(=O)N2[C@@H]3CNC[C@H]2C3c2ccc(-c3ccccc3F)cc2)c1 (stereo not given in full)	-0.034
C[C@H](NC(=O)C[C@H]1C=C[C@@H](NC(=O)c2cccnc2)[C@H](CO)O1)c1ccccc1	-0.65
CC(C)C#Cc1ccc([C@@H]2[C@H]3CN(C(=O)C4CCCCC4)CC(=O)N3[C@H]2CO)cc1	2.2
O=C(C1CCOCC1)N1CC(=O)N2[C@H](CO)[C@@H](c3ccc(C#CC4CC4)cc3)[C@H]2C1	3.1
CS(=O)(=O)N1CC(=O)N2[C@H](C1)[C@@H](c1ccc(C#CCc3ccccc3)cc1)[C@@H]2CO	-3.2*
CN1C(=O)c2cc(NC(=O)Nc3ccccc3Cl)ccc2OC[C@@H]2O[C@@H](CC(=O)O)CC[C@H]21	-0.86
